# Data taken from PubChem BioAssay (NCI).
# This is part of a sample that, as a whole, favours compounds with a hit. Of some 83,000 tested, about 20% had one in any assay.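 48-hour exposure, single concentration, 96-well plates; percent growth endpoint where 0 means no net growth. Active: below 10.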 Values without a mark were called inactive. Active and inactive are the calls of the source.
# System: RXF 393 renal
# Assay: NCI-60 one-dose screen, 48 h (100 = growth as untreated, 0 = no growth, -100 = all killed)
# Conditions: 10 µM
row,Compound,growth
1,Clc1ccc(Nc2ccnc(NCCCNc3ccnc4cc(Cl)ccc34)n2)cc1,-89.3% (active)
2,Oc1[nH]c2cc(Cl)ccc2c1/C=c1/ccc2c(c1)N=C(c1cc(F)cc(F)c1)N=2,1.45% (active)
3,CSc1nn(-c2ccccc2)c2ncnc(Oc3ccccc3)c12,83.6%
4,Cc1cc2c(C)c3cc(C)c(N)cc3nc2cc1N,16.3%
5,CCOC(=O)C1(CC(C)C)CCOC1=O (configuration not stated),118%
6,COc1ccc(Nc2cc(C)nc(NCCCNc3ccnc4cc(Cl)ccc34)n2)cc1,-90.4% (active)
7,CCCCCCCCCCCCCCCC(=O)OC1[C@@H](OC(=O)CCCCCCCCCCCCCCC)[C@@H](C(=O)N[C@@H](CCCCN)C(=O)OC)O[C@H]1n1cnc2c(=O)[nH]c(NC(=O)C(C)C)nc21 (some centres not stated),105%
8,COc1cc(Nc2ccnc(NCCNc3ccnc4cc(Cl)ccc34)n2)cc(OC)c1,46.2%
9,Cc1cc(Nc2ccc(Cl)cc2)nc(NCCCNc2ccnc3cc(Cl)ccc23)n1,-91.9% (active)
10,COc1cc2cc3c(nc2cc1OC)CCN3Cc1ccc(NC(=O)Nc2cc(C(F)(F)F)cc(C(F)(F)F)c2)cc1,82.5%
11,CC(C)=CCc1cc(O)cc2c1OC(C=C(C)C)C1=C2C(=O)C2=C(NCCS2(=O)=O)C1=O (configuration not stated),-2.85% (active)
12,CC(C)=CCc1cc(O)cc2c1OC(C=C(C)C)C1=C2C(=O)C2=C(C1=O)S(=O)(=O)CCN2 (configuration not stated),73.3%
13,COc1ccc(Nc2ccnc(NCCNc3ccnc4cc(Cl)ccc34)n2)cc1,55.7%
14,Cc1cc(Cl)nc(N(CCCNc2ccnc3cc(Cl)ccc23)Cc2cccs2)n1,0.398% (active)
15,COc1cc(Cl)cc(-c2nn(-c3cccc(NC(=O)Nc4cc(C(F)(F)F)cc(C(F)(F)F)c4)c3)cc2-c2ccncc2)c1,-29.3% (active)
16,CN(C)CCNC(=O)c1cccn2c(=O)c3cc4ccccc4cc3nc12,-89.5% (active)
17,CC12O[C@H](C[C@@H](O)[C@H]1O)n1c3ccccc3c3c4c(c5c6ccccc6n2c5c31)C(=O)N(CCCN)C4=O,26.4%
18,CCCCCCCC(C)NCCO (configuration not stated),105%
19,Cc1cc(N(CCCNc2ccnc3cc(Cl)ccc23)Cc2ccc3c(c2)OCO3)nc(N2CCOCC2)n1,-48% (active)
20,COc1cc(-c2nnc(-c3c(-c4ccc(F)cc4)nc4ccccn34)o2)cc(OC)c1OC,66.9%

row,Compound,growth
1,COc1ccc2c(c1)/C(=C\c1c[nH]c3ccc(OC)cc13)C(=O)N2,60.5%
2,NC(=O)CC1(c2ccccc2)CCCCC1,114%
3,COc1ccc(-c2nc3sccn3c2-c2nc3c([nH]2)C(=O)c2ccccc2C3=O)cc1,98.2%
4,Fc1ccc(-c2nnc(-c3c(-c4ccc(F)cc4)nc4ccccn34)o2)cc1,85.9%
5,CCN1CCCC1CNC(=O)c1ncc(-c2ccc(C(F)(F)F)cc2)c(NC2CCCCCC2)n1 (configuration not stated),74.1%
6,Cc1ccc(Nc2cc(C)nc(NCCCNc3ccnc4cc(Cl)ccc34)n2)cc1,-92.1% (active)
7,Cn1c([N+](=O)[O-])cnc1/C=C1\Oc2ccccc2C1=O,-68.9% (active)
8,CC12O[C@H](C[C@@H](OC(=O)c3ccccc3)[C@H]1O)n1c3ccccc3c3c4c(c5c6ccccc6n2c5c31)C(=O)NC4=O,15.6%
9,COc1ccc(-c2nc3ncccn3c2-c2nnc(-c3ccc(F)cc3)o2)cc1,111%
10,Nc1ccc2c(c1)C1(CCC2)NC(=O)NC1=O (configuration not stated),96.1%
11,COc1cc(OC)cc(-c2cncn2-c2ccc(-c3nc4cc(OC)cc(OC)c4s3)cc2)c1,58.1%
12,Clc1ccc2c(NCCCNc3nccc(Nc4ccc(Br)cc4)n3)ccnc2c1,-92.7% (active)
13,O=C(Nc1cccc(Br)c1)c1cc(=O)[nH]c2ccccc12,77.4%
14,COc1cc(Nc2ccnc(NCCCNc3ccnc4cc(Cl)ccc34)n2)cc(OC)c1,-83.3% (active)
15,CN1CCC(CNc2cc(C3(C(=O)Nc4cc(C(=O)Nc5ccc(Cl)c(C(F)(F)F)c5)ccc4F)CC3)ncn2)CC1,-46.8% (active)
16,N#Cc1c(C#N)c(SSc2c(C#N)c(C#N)c(N)n2-c2ccccc2)n(-c2ccccc2)c1N,98.8%
17,Clc1ccc(Nc2ccnc(NCCNc3ccnc4cc(Cl)ccc34)n2)cc1,0.0582% (active)
18,Cc1cc(N(CCCNc2ccnc3cc(Cl)ccc23)Cc2ccc3c(c2)OCO3)nc(N2CCCCC2)n1,-74.5% (active)
19,CCCCN(CCCC)c1cc(C(=O)CCCCCN)c2ccccc2n1,82.5%

# System: SF-268 CNS
# Assay: as above
# Conditions: 10 µM
row,Compound,growth
1,Clc1ccc(Nc2ccnc(NCCCNc3ccnc4cc(Cl)ccc34)n2)cc1,-75.8% (active)
2,CSc1nn(-c2ccccc2)c2ncnc(Oc3ccccc3)c12,92.5%
3,Cc1cc2c(C)c3cc(C)c(N)cc3nc2cc1N,15.2%
4,CCOC(=O)C1(CC(C)C)CCOC1=O (configuration not stated),98.7%
5,COc1ccc(Nc2cc(C)nc(NCCCNc3ccnc4cc(Cl)ccc34)n2)cc1,-54.5% (active)
6,CCCCCCCCCCCCCCCC(=O)OC1[C@@H](OC(=O)CCCCCCCCCCCCCCC)[C@@H](C(=O)N[C@@H](CCCCN)C(=O)OC)O[C@H]1n1cnc2c(=O)[nH]c(NC(=O)C(C)C)nc21 (some centres not stated),97.1%
7,COc1cc(Nc2ccnc(NCCNc3ccnc4cc(Cl)ccc34)n2)cc(OC)c1,50.5%
8,Cc1cc(Nc2ccc(Cl)cc2)nc(NCCCNc2ccnc3cc(Cl)ccc23)n1,-66.5% (active)
9,COc1cc2cc3c(nc2cc1OC)CCN3Cc1ccc(NC(=O)Nc2cc(C(F)(F)F)cc(C(F)(F)F)c2)cc1,78.6%
10,CC(C)=CCc1cc(O)cc2c1OC(C=C(C)C)C1=C2C(=O)C2=C(NCCS2(=O)=O)C1=O (configuration not stated),-1.83% (active)
11,CC(C)=CCc1cc(O)cc2c1OC(C=C(C)C)C1=C2C(=O)C2=C(C1=O)S(=O)(=O)CCN2 (configuration not stated),2.3% (active)
12,COc1ccc(Nc2ccnc(NCCNc3ccnc4cc(Cl)ccc34)n2)cc1,54.5%
13,Cc1cc(Cl)nc(N(CCCNc2ccnc3cc(Cl)ccc23)Cc2cccs2)n1,38.6%
14,COc1cc(Cl)cc(-c2nn(-c3cccc(NC(=O)Nc4cc(C(F)(F)F)cc(C(F)(F)F)c4)c3)cc2-c2ccncc2)c1,14.2%
15,CN(C)CCNC(=O)c1cccn2c(=O)c3cc4ccccc4cc3nc12,-14.9% (active)
16,CC12O[C@H](C[C@@H](O)[C@H]1O)n1c3ccccc3c3c4c(c5c6ccccc6n2c5c31)C(=O)N(CCCN)C4=O,36.5%
17,CCCCCCCC(C)NCCO (configuration not stated),106%

row,Compound,growth
1,Cc1cc(N(CCCNc2ccnc3cc(Cl)ccc23)Cc2ccc3c(c2)OCO3)nc(N2CCOCC2)n1,36.6%
2,NC(=O)CC1(c2ccccc2)CCCCC1,98.5%
3,CCN1CCCC1CNC(=O)c1ncc(-c2ccc(C(F)(F)F)cc2)c(NC2CCCCCC2)n1 (configuration not stated),86.8%
4,Cc1ccc(Nc2cc(C)nc(NCCCNc3ccnc4cc(Cl)ccc34)n2)cc1,-85% (active)
5,Cn1c([N+](=O)[O-])cnc1/C=C1\Oc2ccccc2C1=O,-49% (active)
6,CC12O[C@H](C[C@@H](OC(=O)c3ccccc3)[C@H]1O)n1c3ccccc3c3c4c(c5c6ccccc6n2c5c31)C(=O)NC4=O,61.4%
7,Nc1ccc2c(c1)C1(CCC2)NC(=O)NC1=O (configuration not stated),100%
8,COc1cc(OC)cc(-c2cncn2-c2ccc(-c3nc4cc(OC)cc(OC)c4s3)cc2)c1,68.5%
9,Clc1ccc2c(NCCCNc3nccc(Nc4ccc(Br)cc4)n3)ccnc2c1,-84.3% (active)
10,O=C(Nc1cccc(Br)c1)c1cc(=O)[nH]c2ccccc12,94.8%
11,COc1cc(Nc2ccnc(NCCCNc3ccnc4cc(Cl)ccc34)n2)cc(OC)c1,-19.9% (active)
12,CN1CCC(CNc2cc(C3(C(=O)Nc4cc(C(=O)Nc5ccc(Cl)c(C(F)(F)F)c5)ccc4F)CC3)ncn2)CC1,18.2%
13,N#Cc1c(C#N)c(SSc2c(C#N)c(C#N)c(N)n2-c2ccccc2)n(-c2ccccc2)c1N,112%
14,Clc1ccc(Nc2ccnc(NCCNc3ccnc4cc(Cl)ccc34)n2)cc1,-10.7% (active)
15,Cc1cc(N(CCCNc2ccnc3cc(Cl)ccc23)Cc2ccc3c(c2)OCO3)nc(N2CCCCC2)n1,3.28% (active)
16,CCCCN(CCCC)c1cc(C(=O)CCCCCN)c2ccccc2n1,-58% (active)
